# Source: article PMC7862700, “An all-to-all approach to the identification of sequence-specific readers for epigenetic DNA modifications on cytosine”
# How the values were obtained:
# Test in all cases: DAPPL (digital affinity profiling via proximity ligation, sequencing); 10 mM Tris-HCl pH 7.5, 50 mM NaCl, 1 mM DTT, 4% glycerol, room temperature, 30 min; GST-TFs on glutathione beads, 16-mer random dsDNA library, 0.1% formaldehyde crosslink after washing; high values mean tight binding
# [1] = target: T1, FLI1 (Homo sapiens, UniProt Q01543 1-452); conditions: protein: recombinant; tags: N-terminal GST; dsDNA, one strand shown
# T1 sequence: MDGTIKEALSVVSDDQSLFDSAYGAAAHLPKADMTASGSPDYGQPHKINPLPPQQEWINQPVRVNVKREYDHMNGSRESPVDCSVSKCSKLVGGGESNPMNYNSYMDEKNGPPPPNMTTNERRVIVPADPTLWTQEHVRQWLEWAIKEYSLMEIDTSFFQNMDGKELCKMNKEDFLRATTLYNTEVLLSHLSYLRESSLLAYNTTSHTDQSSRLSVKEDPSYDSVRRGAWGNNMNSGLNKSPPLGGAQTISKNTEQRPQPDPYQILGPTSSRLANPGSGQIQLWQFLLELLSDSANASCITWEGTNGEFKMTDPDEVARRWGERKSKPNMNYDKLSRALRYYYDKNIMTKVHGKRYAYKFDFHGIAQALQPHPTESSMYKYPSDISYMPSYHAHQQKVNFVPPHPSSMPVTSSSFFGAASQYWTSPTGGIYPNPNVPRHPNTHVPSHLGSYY
# Summary of the method: (§1)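 Pools of DNA-barcoded human transcription factors, expressed in yeast as GST fusions on glutathione beads and combined with a tag-only sample, were incubated with 200 nmole of a 16-mer random double-stranded DNA library. Incubation took 30 min at room temperature in Tris/NaCl/DTT/glycerol buffer and was followed by washing, 0.1% formaldehyde crosslinking, proximity ligation (BsaI/T4 ligase, 1 h, 37 °C), PCR amplification and sequencing on an Illumina NextSeq500. Binding signal is the ratio of a hexamer's read frequency for a factor to its frequency for the tag-only sample.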
# [2] = target: T2, ELK1 (Homo sapiens, UniProt P19419 1-428); conditions: protein: recombinant; tags: N-terminal GST; dsDNA, one strand shown
# T2 sequence: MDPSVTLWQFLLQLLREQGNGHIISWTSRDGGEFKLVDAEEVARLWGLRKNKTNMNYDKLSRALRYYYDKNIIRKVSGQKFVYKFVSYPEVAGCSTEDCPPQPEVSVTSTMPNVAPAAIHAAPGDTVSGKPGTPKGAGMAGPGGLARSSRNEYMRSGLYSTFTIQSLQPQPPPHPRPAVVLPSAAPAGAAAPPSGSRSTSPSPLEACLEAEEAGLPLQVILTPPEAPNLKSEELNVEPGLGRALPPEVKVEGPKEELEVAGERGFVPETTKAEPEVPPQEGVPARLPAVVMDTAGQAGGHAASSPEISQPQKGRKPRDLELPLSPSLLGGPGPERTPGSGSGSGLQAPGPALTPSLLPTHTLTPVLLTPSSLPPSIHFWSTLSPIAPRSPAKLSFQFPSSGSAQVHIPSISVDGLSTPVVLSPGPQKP
# Summary of the method: as §1
# [3] = target: T3, GABPA (Homo sapiens, UniProt Q06546 1-454); conditions: protein: recombinant; tags: N-terminal GST; dsDNA, one strand shown
# T3 sequence: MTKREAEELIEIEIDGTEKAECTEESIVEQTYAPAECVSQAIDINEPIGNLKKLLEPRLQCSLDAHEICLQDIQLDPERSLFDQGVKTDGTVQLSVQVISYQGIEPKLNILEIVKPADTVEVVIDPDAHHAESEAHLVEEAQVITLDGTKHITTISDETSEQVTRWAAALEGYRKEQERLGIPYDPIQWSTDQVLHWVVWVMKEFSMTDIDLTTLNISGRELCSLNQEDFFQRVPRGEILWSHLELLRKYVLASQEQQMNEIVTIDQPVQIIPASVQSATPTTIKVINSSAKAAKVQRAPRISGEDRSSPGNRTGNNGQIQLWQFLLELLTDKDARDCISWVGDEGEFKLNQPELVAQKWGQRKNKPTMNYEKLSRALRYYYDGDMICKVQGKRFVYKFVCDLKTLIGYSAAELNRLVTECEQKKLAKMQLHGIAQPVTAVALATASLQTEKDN
# Summary of the method: as §1
# [4] = target: T4, ERG (Homo sapiens, UniProt P11308 1-479); conditions: protein: recombinant; tags: N-terminal GST; dsDNA, one strand shown
# T4 sequence: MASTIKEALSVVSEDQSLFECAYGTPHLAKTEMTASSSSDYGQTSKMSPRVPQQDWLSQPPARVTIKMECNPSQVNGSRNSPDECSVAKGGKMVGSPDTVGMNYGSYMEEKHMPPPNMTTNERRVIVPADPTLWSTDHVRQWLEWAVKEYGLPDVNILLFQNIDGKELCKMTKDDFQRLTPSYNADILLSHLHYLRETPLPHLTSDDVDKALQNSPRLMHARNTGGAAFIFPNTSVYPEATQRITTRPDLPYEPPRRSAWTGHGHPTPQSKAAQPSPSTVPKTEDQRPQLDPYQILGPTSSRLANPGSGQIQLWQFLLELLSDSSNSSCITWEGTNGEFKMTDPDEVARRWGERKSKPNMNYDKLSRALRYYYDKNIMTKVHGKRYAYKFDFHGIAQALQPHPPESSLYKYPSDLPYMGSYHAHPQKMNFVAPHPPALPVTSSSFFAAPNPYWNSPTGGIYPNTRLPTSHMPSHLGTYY
# Summary of the method: as §1
# [5] = target: ELF1 (Homo sapiens, UniProt P32519 1-619); conditions: protein: recombinant; tags: N-terminal GST; dsDNA, one strand shown
# Summary of the method: as §1
# [6] = target: T5, EHF (Homo sapiens, UniProt Q9NZC4 1-300); conditions: protein: recombinant; tags: N-terminal GST; dsDNA, one strand shown
# T5 sequence: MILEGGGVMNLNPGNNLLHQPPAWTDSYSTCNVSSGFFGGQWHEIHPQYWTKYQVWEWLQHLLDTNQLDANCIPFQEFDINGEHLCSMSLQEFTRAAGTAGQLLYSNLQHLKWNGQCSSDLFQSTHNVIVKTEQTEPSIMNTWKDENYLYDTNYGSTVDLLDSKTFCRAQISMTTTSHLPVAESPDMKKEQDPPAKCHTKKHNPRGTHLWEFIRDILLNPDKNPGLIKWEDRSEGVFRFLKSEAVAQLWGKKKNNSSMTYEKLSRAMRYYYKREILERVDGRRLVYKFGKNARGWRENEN
# Summary of the method: as §1
# [7] = target: SPI1 (Homo sapiens, UniProt P17947 1-270); conditions: protein: recombinant; tags: N-terminal GST; dsDNA, one strand shown
# Summary of the method: as §1
# [8] = target: SPIB (Homo sapiens, UniProt Q01892 1-262); conditions: protein: recombinant; tags: N-terminal GST; dsDNA, one strand shown
# Summary of the method: as §1
# [9] = target: T6, ELK3 (Homo sapiens, UniProt P41970 1-407); conditions: protein: recombinant; tags: N-terminal GST; dsDNA, one strand shown
# T6 sequence: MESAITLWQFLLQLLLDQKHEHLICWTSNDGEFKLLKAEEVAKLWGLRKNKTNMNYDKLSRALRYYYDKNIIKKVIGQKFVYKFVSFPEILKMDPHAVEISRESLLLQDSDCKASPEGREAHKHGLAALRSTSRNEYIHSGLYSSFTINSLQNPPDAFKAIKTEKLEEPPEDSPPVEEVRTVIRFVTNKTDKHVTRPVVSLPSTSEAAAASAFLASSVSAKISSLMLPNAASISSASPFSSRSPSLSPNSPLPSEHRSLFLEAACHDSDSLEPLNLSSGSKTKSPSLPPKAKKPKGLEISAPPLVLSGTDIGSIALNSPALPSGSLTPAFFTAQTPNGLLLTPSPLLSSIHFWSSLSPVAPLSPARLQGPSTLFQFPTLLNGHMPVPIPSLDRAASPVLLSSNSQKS
# Summary of the method: as §1
# [10] = target: T7, FEV (Homo sapiens, UniProt Q99581 1-238); conditions: protein: recombinant; tags: N-terminal GST; dsDNA, one strand shown
# T7 sequence: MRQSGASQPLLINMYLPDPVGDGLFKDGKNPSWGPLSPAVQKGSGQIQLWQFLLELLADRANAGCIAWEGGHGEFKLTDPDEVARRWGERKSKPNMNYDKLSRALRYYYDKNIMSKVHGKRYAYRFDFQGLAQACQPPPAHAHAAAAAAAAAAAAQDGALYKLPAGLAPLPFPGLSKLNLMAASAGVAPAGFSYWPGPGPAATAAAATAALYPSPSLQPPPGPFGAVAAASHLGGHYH
# Summary of the method: as §1
# [11] = target: ETV5 (Homo sapiens, UniProt P41161 1-510); conditions: protein: recombinant; tags: N-terminal GST; dsDNA, one strand shown
# Summary of the method: as §1
# [12] = target: HSF1 (Homo sapiens, UniProt Q00613 1-529); conditions: protein: recombinant; tags: N-terminal GST; chain copies: 3; dsDNA, one strand shown
# Summary of the method: as §1
# [13] = target: T8, SPIC (Homo sapiens, UniProt Q8N5J4 1-248); conditions: protein: recombinant; tags: N-terminal GST; dsDNA, one strand shown
# T8 sequence: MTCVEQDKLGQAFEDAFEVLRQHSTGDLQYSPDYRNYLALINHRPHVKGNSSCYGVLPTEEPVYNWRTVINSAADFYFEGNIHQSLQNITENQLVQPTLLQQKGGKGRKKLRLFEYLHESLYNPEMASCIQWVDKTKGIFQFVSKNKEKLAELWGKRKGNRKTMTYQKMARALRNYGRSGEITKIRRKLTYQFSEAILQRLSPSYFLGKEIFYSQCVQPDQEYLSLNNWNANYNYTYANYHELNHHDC
# Summary of the method: as §1
# [14] = target: ELF4 (Homo sapiens, UniProt Q99607 1-663); conditions: protein: recombinant; tags: N-terminal GST; dsDNA, one strand shown
# Summary of the method: as §1
# [15] = target: T9, ELK4 (Homo sapiens, UniProt P28324-2 1-405); conditions: protein: recombinant; tags: N-terminal GST; dsDNA, one strand shown
# T9 sequence: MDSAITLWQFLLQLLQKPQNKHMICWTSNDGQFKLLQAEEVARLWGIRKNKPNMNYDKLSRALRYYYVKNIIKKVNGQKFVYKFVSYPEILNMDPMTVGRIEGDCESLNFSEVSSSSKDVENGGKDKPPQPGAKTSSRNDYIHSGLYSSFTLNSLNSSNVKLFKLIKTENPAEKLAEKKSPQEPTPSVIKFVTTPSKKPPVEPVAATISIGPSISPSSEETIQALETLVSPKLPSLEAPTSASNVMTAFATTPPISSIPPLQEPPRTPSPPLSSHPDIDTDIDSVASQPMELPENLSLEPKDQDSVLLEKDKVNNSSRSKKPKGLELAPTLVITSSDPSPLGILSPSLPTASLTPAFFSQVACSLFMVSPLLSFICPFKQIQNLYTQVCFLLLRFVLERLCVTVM
# Summary of the method: as §1
# [16] = target: T10, ETV2 (Homo sapiens, UniProt O00321 1-342); conditions: protein: recombinant; tags: N-terminal GST; dsDNA, one strand shown
# T10 sequence: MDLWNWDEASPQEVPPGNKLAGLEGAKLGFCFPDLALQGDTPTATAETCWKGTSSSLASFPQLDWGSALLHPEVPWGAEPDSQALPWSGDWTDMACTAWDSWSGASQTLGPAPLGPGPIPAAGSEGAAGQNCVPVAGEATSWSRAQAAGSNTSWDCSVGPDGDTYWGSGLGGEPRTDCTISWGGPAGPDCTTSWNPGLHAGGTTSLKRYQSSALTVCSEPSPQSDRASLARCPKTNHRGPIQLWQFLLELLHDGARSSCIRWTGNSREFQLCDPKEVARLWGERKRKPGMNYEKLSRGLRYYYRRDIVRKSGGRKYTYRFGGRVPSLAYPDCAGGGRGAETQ
# Summary of the method: as §1
# [17] = target: T11, ELF3 (Homo sapiens, UniProt P78545 1-371); conditions: protein: recombinant; tags: N-terminal GST; dsDNA, one strand shown
# T11 sequence: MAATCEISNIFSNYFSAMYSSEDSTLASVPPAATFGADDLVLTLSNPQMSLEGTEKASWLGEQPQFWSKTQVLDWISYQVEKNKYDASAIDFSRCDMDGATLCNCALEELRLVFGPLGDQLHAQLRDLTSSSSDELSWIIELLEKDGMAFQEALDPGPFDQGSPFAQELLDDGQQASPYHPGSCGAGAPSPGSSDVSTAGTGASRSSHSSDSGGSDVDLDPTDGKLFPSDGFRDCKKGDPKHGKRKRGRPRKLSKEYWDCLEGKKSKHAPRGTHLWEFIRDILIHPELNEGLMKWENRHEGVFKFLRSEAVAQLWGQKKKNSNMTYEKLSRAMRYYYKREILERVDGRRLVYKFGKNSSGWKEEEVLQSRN
# Summary of the method: as §1
# [18] = target: CRX (Homo sapiens, UniProt O43186 1-299); conditions: protein: recombinant; tags: N-terminal GST; dsDNA, one strand shown
# Summary of the method: as §1
# [19] = target: ETV1 (Homo sapiens, UniProt P50549 1-477); conditions: protein: recombinant; tags: N-terminal GST; dsDNA, one strand shown
# Summary of the method: as §1
# Chain of SPIB (Q01892 whole entry): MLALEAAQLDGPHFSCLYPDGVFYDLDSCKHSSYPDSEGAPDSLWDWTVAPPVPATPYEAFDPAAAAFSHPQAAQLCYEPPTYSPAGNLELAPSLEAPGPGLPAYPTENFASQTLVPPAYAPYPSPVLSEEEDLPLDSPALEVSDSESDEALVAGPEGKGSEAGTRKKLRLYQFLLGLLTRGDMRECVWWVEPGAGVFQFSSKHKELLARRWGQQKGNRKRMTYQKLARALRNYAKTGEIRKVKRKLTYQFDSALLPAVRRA
# Chain of ETV5 (P41161 whole entry): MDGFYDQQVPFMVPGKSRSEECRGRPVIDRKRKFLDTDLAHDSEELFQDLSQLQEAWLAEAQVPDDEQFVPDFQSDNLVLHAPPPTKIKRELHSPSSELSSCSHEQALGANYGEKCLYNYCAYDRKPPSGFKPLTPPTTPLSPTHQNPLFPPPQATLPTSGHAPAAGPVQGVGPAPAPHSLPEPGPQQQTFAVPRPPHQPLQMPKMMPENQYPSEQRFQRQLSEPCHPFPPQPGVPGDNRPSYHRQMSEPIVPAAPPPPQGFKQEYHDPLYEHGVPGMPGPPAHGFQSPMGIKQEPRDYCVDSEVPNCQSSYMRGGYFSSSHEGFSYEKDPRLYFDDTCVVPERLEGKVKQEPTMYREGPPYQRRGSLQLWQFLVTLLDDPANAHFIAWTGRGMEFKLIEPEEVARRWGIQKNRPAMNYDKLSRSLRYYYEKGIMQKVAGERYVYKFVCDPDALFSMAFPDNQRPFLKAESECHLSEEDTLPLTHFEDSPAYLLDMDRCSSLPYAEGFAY
# Chain of ELF4 (Q99607 whole entry): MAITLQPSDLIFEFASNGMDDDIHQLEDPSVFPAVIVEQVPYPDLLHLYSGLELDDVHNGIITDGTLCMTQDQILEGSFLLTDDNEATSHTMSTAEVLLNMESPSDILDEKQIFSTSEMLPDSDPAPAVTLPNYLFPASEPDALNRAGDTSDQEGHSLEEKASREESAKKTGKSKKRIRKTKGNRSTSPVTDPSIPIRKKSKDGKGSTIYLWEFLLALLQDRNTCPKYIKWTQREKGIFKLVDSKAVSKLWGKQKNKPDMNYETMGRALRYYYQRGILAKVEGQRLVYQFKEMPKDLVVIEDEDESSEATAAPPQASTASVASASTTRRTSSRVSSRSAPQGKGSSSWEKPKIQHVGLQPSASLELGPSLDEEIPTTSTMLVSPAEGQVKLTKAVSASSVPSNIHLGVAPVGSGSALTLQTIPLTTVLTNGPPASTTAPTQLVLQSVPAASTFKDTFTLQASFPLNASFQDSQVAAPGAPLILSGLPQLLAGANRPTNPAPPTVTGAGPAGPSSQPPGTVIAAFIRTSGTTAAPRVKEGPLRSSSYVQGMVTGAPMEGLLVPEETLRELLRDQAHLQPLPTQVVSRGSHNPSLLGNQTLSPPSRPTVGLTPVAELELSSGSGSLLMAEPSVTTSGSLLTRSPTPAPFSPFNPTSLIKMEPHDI
# Chain of HSF1 (Q00613 whole entry): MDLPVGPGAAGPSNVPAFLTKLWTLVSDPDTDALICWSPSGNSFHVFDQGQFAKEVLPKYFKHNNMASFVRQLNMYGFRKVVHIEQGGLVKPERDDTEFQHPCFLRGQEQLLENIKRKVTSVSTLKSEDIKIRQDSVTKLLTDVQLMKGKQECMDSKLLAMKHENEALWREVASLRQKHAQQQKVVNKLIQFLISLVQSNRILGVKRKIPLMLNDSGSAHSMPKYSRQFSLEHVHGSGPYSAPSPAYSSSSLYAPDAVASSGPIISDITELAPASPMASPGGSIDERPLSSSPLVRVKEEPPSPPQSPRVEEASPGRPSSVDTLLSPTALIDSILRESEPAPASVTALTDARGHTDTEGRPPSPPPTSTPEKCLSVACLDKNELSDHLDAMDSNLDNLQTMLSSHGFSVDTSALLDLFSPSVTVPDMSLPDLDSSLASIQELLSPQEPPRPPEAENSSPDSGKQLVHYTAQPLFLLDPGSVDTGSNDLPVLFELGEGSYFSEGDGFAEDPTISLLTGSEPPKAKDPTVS
# Chain of ELF1 (P32519 whole entry): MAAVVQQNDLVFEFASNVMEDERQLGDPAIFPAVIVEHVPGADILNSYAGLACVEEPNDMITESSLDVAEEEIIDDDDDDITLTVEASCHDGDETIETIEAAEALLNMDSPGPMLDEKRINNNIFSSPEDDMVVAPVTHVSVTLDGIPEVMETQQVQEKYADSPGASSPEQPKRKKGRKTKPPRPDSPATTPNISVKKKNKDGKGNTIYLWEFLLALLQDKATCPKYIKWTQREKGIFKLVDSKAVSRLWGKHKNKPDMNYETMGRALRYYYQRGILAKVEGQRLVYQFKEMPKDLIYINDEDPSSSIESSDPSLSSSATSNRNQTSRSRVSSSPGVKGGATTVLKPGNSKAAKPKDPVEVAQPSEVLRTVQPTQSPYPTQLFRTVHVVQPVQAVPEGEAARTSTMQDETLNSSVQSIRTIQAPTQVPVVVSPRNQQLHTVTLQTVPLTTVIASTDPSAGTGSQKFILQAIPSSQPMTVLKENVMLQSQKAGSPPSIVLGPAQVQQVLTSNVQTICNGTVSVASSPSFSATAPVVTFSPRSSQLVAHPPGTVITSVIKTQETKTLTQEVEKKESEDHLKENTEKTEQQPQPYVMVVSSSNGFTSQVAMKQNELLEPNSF
# Chain of CRX (O43186 whole entry): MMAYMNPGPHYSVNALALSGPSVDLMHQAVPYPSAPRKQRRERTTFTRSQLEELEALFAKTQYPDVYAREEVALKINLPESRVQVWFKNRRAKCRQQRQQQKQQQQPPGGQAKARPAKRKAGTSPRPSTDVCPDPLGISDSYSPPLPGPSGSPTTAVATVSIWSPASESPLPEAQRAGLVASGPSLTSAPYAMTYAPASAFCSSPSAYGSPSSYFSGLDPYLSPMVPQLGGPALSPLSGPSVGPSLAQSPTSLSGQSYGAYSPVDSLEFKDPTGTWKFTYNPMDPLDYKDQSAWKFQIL
# Chain of ETV1 (P50549 whole entry): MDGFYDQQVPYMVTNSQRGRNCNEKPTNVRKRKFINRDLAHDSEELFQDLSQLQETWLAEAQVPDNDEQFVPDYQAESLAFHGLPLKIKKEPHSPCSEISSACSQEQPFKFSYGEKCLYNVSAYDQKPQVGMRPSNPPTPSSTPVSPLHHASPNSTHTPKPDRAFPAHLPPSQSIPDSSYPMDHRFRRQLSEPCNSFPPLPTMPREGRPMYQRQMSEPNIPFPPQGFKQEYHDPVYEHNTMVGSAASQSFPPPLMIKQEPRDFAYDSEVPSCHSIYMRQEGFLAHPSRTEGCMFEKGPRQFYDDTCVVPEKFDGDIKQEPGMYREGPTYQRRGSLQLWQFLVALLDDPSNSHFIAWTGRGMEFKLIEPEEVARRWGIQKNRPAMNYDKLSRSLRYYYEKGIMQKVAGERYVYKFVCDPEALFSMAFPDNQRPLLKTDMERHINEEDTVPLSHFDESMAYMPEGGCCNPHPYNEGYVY
sequence,measurement,setting,value
AAGAAA,binding signal,[1],"1.08 fold enrichment (6-mer frequency, TF over GST control)"
same,binding signal,[2],"1.14 fold enrichment (6-mer frequency, TF over GST control)"
same,binding signal,[3],"1.25 fold enrichment (6-mer frequency, TF over GST control)"
same,binding signal,[4],"1.2 fold enrichment (6-mer frequency, TF over GST control)"
same,binding signal,[5],"1.15 fold enrichment (6-mer frequency, TF over GST control)"
same,binding signal,[6],"1.18 fold enrichment (6-mer frequency, TF over GST control)"
same,binding signal,[7],"1.22 fold enrichment (6-mer frequency, TF over GST control)"
same,binding signal,[8],"1.1 fold enrichment (6-mer frequency, TF over GST control)"
same,binding signal,[9],"1.22 fold enrichment (6-mer frequency, TF over GST control)"
same,binding signal,[10],"1.15 fold enrichment (6-mer frequency, TF over GST control)"
same,binding signal,[11],"1.19 fold enrichment (6-mer frequency, TF over GST control)"
same,binding signal,[12],"1.75 fold enrichment (6-mer frequency, TF over GST control)"
same,binding signal,[13],"1.19 fold enrichment (6-mer frequency, TF over GST control)"
same,binding signal,[14],"1.19 fold enrichment (6-mer frequency, TF over GST control)"
same,binding signal,[15],"1.18 fold enrichment (6-mer frequency, TF over GST control)"
same,binding signal,[16],"1.18 fold enrichment (6-mer frequency, TF over GST control)"
same,binding signal,[17],"1.23 fold enrichment (6-mer frequency, TF over GST control)"
same,binding signal,[18],"1.29 fold enrichment (6-mer frequency, TF over GST control)"
same,binding signal,[19],"1.2 fold enrichment (6-mer frequency, TF over GST control)"
